In PubChem BioAssay (EPA / NIEHS):
Calls of active or inactive are those of the source. How the source made its calls: active means hit-call score of the fitted dose curve at least 0.9, where 1 is the maximum; inactive means score below 0.9.

What was measured:
[1] = APR_HepG2_CellLoss_72hr: Apredica 72-hour HepG2 Assay for Cell Loss (AID 2282915); details: high-content imaging
In short: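 HepG2 cells were exposed for 72 hr to compounds at 0.39–200 uM (ten concentrations, duplicate) in 0.5% v/v final DMSO. Nuclei were stained with Hoechst 33342 after 3.7% formaldehyde fixation, imaged at 20x, and counted; fits bidirectional versus DMSO.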

[2] = APR_HepG2_P-H2AX_72hr: Apredica 72-hour HepG2 Assay for H2AX Phosphorylation (AID 2282916); details: imaging, actives raise or lower the signal;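 further: phospho-histone H2A.x immunostain intensity per cell marking DNA damage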
In short: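 Human hepatoma HepG2 cells are dosed across ten concentrations (0.39 to 200 uM, 0.5% v/v DMSO) and incubated 72 hr. Phospho-histone H2A.x is then detected by antibody staining alongside c-Jun and Hoechst, and quantified by automated fluorescence imaging.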

[3] = APR_HepG2_MitoMembPot_72hr: Apredica 72-hour HepG2 Assay for Mitochondrial Membrane Potential (AID 2282917); details: imaging, actives raise or lower the signal
In short: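 HepG2 cells exposed 72 h to compounds at 0.39–200 uM (0.5% v/v DMSO, duplicates); MitoTracker Red CMXRos 250 nM loaded 30 min before 3.7% formaldehyde fixation, imaged by HCS fluorescence. Bidirectional fit versus DMSO.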

[4] = APR_HepG2_MitoticArrest_72hr: Apredica 72-hour HepG2 Assay for Mitotic Arrest (AID 2282918); details: high-content imaging, actives raise or lower the signal
In short: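 High-content imaging of fixed human HepG2 cells after 72 h compound exposure (0.39–200 uM, duplicates, 0.5% DMSO); mitotic arrest scored from phospho-histone H3 and nuclear Hoechst staining relative to DMSO.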

[5] = APR_HepG2_MicrotubuleCSK_72hr: Apredica 72-hour HepG2 Assay for Microtubule CSK Stabilty (AID 2282919); details: HepG2 microtubule cytoskeleton, high-content imaging, actives raise or lower the signal
In short: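 Ten-point dosing (0.39–200 uM, 0.5% DMSO) of HepG2 for 72 hr, with taxol as the cytoskeletal positive control. The cells were formaldehyde-fixed and then stained with alpha-tubulin/Cy5 and Hoechst. Imaging at 20x used a −2 um Z offset for tubulin.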

[6] = APR_HepG2_P-H2AX_24hr: Apredica 24-hour HepG2 Assay for H2AX Phosphorylation (AID 2282920); details: high-content imaging, actives raise or lower the signal
In short: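 High-content imaging of phospho-histone H2A.x immunofluorescence, nuclei counterstained with Hoechst 33342, in fixed HepG2 cells. Compounds ran 0.39–200 uM in duplicate for 24 h, final DMSO 0.5%. Signal change fitted both directions against DMSO.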

[7] = APR_HepG2_StressKinase_72hr: Apredica 72-hour HepG2 Assay for Stress Kinase (AID 2282921); details: HepG2 stress kinase (phospho-c-Jun) imaging, actives raise or lower the signal
In short: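 After a 72 h compound treatment spanning 0.39 to 200 uM, formaldehyde-fixed cells are labelled for phosphorylated c-Jun and nuclei, imaged by automated fluorescence microscopy, and activity is fitted in both directions relative to DMSO controls.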

[8] = APR_HepG2_StressKinase_24hr: Apredica 24-hour HepG2 Assay for Stress Kinase (AID 2282922); details: HepG2 stress kinase (phospho-c-Jun) imaging, actives raise or lower the signal
In short: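 After 24 hr compound treatment (up to 200 uM, final DMSO 0.5% v/v), HepG2 cells are fixed and multiplex-labeled; phospho-c-Jun intensity is captured by high-content fluorescence imaging and analyzed relative to DMSO.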

[9] = APR_HepG2_p53Act_72hr: Apredica 72-hour HepG2 Assay for p53 Activation (AID 2282923); details: high-content imaging, actives raise or lower the signal;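 further: average cellular p53 protein immunofluorescence intensity in HepG2 cells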
In short: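 Imaging-based endpoint: after 72 hr compound exposure (up to 200 uM, 0.5% DMSO), fixed and permeabilized monolayers were labelled with anti-p53 antibody and imaged; signal change in either direction was fitted relative to DMSO controls.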

[10] = APR_HepG2_MitoMass_72hr: Apredica 72-hour HepG2 Assay for Mitochondrial Mass (AID 2282924); details: high-content imaging, actives raise or lower the signal;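 further: MitoTracker Red CMXRos stain intensity per cell imaged as mitochondrial mass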
In short: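 Steps: treat HepG2 72 hr (0.39–200 uM, duplicate wells); load MitoTracker Red CMXRos, 250 nM, 30 min; fix with 3.7% formaldehyde, permeabilise with 0.5% Triton X-100; capture images, nuclei via Hoechst 33342; fit bidirectionally against DMSO.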

[11] = APR_HepG2_NuclearSize_72hr: Apredica 72-hour HepG2 Assay for Nuclear Size (AID 2282925); details: high-content imaging, actives raise or lower the signal
In short: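 Compounds (0.39–200 uM, final DMSO 0.5%) were applied to HepG2 for 72 hr. Cells were then formaldehyde-fixed, permeabilized and labelled with Hoechst 33342. Nuclear diameter was quantified from six images per well.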

[12] = ATG_CRE_CIS: Attagene CIS-FACTORIAL HepG2 Assay for human cAMP Responsive Element (CRE) binding protein 3 (AID 2282926); details: HepG2 CRE cis-reporter, Attagene multiplexed mRNA; actives raise or lower the signal
In short: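 Endogenous transcription factor activity read via CRE-regulated reporter transcripts in transfected HepG2 cells. After 24 h exposure, RNA was reverse-transcribed, amplified, fluorescently labelled and sized by capillary electrophoresis; gain or loss fitted against DMSO.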

[13] = target: CCAAT/enhancer-binding protein beta (Homo sapiens) (UniProt P17676); test: ATG_C_EBP_CIS: Attagene CIS-FACTORIAL HepG2 Assay for human CCAAT/Enhancer Binding Protein (C/EBP) beta (AID 2282927); details: HepG2 Attagene cis-factorial transcription factor reporter; actives raise or lower the signal
CCAAT/enhancer-binding protein beta (Homo sapiens), sequence (P17676 whole entry, looked up): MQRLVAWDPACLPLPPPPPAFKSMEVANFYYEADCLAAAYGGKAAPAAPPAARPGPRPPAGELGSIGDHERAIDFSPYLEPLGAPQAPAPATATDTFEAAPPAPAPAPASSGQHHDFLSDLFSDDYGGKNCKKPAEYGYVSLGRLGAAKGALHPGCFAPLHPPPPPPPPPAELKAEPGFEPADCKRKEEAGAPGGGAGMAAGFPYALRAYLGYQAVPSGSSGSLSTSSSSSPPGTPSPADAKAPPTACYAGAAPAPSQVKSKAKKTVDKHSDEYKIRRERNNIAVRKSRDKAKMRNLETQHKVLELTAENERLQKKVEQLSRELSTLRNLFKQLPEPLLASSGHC
In short: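 Following a 24 h incubation with test chemical, transfected HepG2 cells yielded RNA whose reporter transcripts were quantified by RT-PCR and fluorescent capillary electrophoresis, with DMSO serving as baseline for bidirectional fitting.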

[14] = ATG_CMV_CIS: Attagene CIS-FACTORIAL HepG2 Assay for human CMV (Internal Marker) (AID 2282928); details: HepG2 CMV promoter reporter, transcription factor profiling; actives raise or lower the signal;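 further: endpoint acts as a background internal control marker rather than a target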
In short: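 Reporter transcripts from transfected HepG2 cells are isolated after 24 h of chemical dosing, reverse-transcribed and amplified. Fragments labeled with 6-FAM are cut with HpaI and quantified by capillary electrophoresis; DMSO defines baseline.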

[15] = ATG_DR4_LXR_CIS: Attagene CIS-FACTORIAL HepG2 Assay for human Liver X Receptor (LXR), DR4 submotif (AID 2282929); details: HepG2 Attagene DR4 cis-reporter, mRNA transcription; actives raise or lower the signal
In short: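 Fluorescence intensity of labelled reporter cDNA fragments, separated by capillary electrophoresis, gives the signal. HepG2 cells bearing cis-regulated reporter constructs were treated 24 h; activity fitted bidirectionally relative to DMSO negative control.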

[16] = ATG_AP_1_CIS: Attagene CIS-FACTORIAL HepG2 Assay for human Activator Protein 1 (AP-1) (AID 2282931); details: HepG2 Attagene cis-factorial AP-1 reporter mRNA; actives raise or lower the signal
In short: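 Multiplexed HepG2 reporter assay, 24 h dosing. mRNA induction detected by RT-PCR plus capillary electrophoresis. Activity fitted in both directions against DMSO.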

[17] = ATG_AP_2_CIS: Attagene CIS-FACTORIAL HepG2 Assay for human Activator Protein 2 (AP-2) (AID 2282932); details: HepG2 AP-2 cis-reporter, Attagene transcription factor profiling; actives raise or lower the signal
In short: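 Cells (HepG2) transfected with promoter-driven reporter constructs, treated 24 h. Total RNA reverse-transcribed, reporter cDNA PCR-amplified, FAM-labelled by primer extension, digested, resolved by capillary electrophoresis. Activity fitted both directions versus DMSO.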

[18] = ATG_BRE_CIS: Attagene CIS-FACTORIAL HepG2 Assay for human Bone Morphogenetic Protein (BMP) Response Element (BRE) (AID 2282933); details: HepG2 BMP response element reporter, Attagene transcription factor profiling; actives raise or lower the signal
In short: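 After a 24 h chemical treatment, transiently transfected HepG2 cells were lysed for RNA; reporter transcripts were quantified by fluorescent RT-PCR and capillary electrophoresis, normalised to DMSO.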

[19] = target: Aryl hydrocarbon receptor (Homo sapiens) (UniProt P35869); test: ATG_Ahr_CIS: Attagene CIS-FACTORIAL HepG2 Assay for human Aryl Hydrocarbon Receptor (Ahr) (AID 2282930); details: HepG2 AhR cis-factorial reporter transcription; actives raise or lower the signal
Aryl hydrocarbon receptor (Homo sapiens), sequence (P35869 whole entry, looked up): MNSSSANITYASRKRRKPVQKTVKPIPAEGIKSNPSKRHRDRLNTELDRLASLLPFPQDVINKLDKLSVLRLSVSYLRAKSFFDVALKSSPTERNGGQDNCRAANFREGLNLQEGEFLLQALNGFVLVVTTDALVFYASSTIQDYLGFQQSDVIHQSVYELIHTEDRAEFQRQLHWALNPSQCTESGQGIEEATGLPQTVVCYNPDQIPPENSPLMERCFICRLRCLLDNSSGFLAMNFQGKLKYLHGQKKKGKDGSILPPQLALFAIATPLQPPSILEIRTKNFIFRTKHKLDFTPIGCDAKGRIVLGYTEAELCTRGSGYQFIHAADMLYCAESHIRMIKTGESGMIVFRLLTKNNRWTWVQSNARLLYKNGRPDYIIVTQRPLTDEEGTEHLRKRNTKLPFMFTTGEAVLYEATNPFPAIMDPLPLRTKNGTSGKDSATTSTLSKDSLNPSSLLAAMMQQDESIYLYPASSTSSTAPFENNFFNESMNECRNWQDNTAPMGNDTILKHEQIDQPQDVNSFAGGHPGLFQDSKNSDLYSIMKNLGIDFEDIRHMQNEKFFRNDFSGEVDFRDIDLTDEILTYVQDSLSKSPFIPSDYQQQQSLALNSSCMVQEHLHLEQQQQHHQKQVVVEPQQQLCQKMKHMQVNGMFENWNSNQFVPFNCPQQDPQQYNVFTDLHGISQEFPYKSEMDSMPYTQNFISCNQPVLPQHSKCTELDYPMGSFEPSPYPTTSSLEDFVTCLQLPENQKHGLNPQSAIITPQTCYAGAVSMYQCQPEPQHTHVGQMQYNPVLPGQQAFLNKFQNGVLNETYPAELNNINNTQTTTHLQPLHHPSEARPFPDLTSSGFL
In short: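 Values derive from bidirectional fitting against DMSO negative control. Underlying signal: cis-element reporter mRNA in transiently transfected HepG2, harvested 24 h post-dose and measured by RT-PCR plus capillary electrophoresis.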

Measured: AC50

CO/N=C(/C1=NOCCO1)c1ccccc1Oc1ncnc(Oc2ccccc2Cl)c1F
active: [1] 6.52 µM | [3] 12.7 µM | [5] 7.25 µM | [12] 0.858 µM | [13] 0.794 µM | [16] 0.481 µM | [18] 0.918 µM
not listed: [19]
inactive: all other assays above

CN=C=S
active: [1] 49.2 µM | [12] 13.7 µM | [13] 15.4 µM | [16] 13.5 µM | [18] 16.5 µM
inactive: all other assays above

CCOP(=S)(OCC)Oc1nc(Cl)n(C(C)C)n1
active: [15] 6.85 µM
inactive: all other assays above
